Measurements taken from PubChem BioAssay AID651815 (National Center for Advancing Translational Sciences (NCATS), 2012).
In all, about 2,100 compounds went through this assay and about 1,100 (52%) were called active. Roughly 29% stayed inconclusive and do not appear here. The call rests on the fitted dose curve; in most records, active means well fitted inhibition curve with a large enough effect; inconclusive means small, poorly fitted or top-dose-only effect; inactive means no such curve, though single readings can be large or run the other way. The set was probably picked from earlier hits. The list shows a part of the results.

Molecular target: DNA dC->dU-editing enzyme APOBEC-3F (Homo sapiens) (UniProt Q8IUX4)
Assay: qHTS for inhibitors of Vif-A3F interactions: Cherry picks counterscreen; further: nearly all actives have a fitted effect of over 65% in size
Details: HeLa A3F-eYFP/Vif cells, eYFP fluorescence, 24 h; series mostly up to 46.1 µM
In short: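 Rescue of Vif-driven A3F-eYFP degradation read as cellular eYFP fluorescence after 24 h compound exposure (several concentrations) in stable HeLa cells; MG132 (2 mM stock) as positive control.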
Potency means the concentration at half of the fitted maximal effect.

Sequence of DNA dC->dU-editing enzyme APOBEC-3F (Homo sapiens) (Q8IUX4 whole entry, looked up): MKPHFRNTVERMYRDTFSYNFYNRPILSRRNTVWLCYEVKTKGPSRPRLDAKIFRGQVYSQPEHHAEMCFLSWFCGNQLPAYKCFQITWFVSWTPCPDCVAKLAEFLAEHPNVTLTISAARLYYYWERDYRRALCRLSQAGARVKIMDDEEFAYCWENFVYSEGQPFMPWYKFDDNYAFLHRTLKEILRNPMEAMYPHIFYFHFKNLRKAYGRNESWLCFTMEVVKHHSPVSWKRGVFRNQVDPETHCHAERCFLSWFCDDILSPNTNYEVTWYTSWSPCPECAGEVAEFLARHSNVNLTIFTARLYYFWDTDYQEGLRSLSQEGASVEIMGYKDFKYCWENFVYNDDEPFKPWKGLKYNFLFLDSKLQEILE

| Compound | Potency |
| --- | --- |
| COc1cc(CNCCSc2nnnn2C)ccc1OCc1c(F)cccc1Cl | inactive |
| O=C(CCCCl)Oc1ccc2cc(-c3ccc4ccccc4n3)c(=O)oc2c1 | inactive |
| CCOC(=O)/C(C#N)=C\C=C1C=CN(C)C=C1 | inactive |
| NNC(=O)c1cc2sccc2s1 | inactive |
| COc1ccc(NC(=O)CSc2nc3c(oc4ccccc43)c(=O)n2Cc2ccco2)cc1Cl | 18.4 µM (active) |
| O=C1/C(=C/c2c[nH]c3ccccc23)CCC/C1=C\c1c[nH]c2ccccc12 | 23.1 µM (active) |
| CN(C)c1ccc(C=C2SC(=S)NC2=O)cc1 | 7.04 µM (active) |
| CCOC(=O)C1C(=O)C=C(/C=C/c2ccc(N(C)C)cc2)CC1c1ccccc1 (stereo unspecified) | 16.4 µM (active) |
| CCS(=O)(=O)C1=NN2C(=N)/C(=C\c3ccc(SCc4ccco4)o3)C(=O)N=C2S1 | inactive |
| O=C1[C@@H]2[C@@H](CN3CN(c4ccccc4)N=C(c4ccccc4)[C@@]23c2ccccc2)C(=O)N1c1ccccc1 | inactive |
| COc1cc(C(=O)OCC(=O)Nc2ccc(N3CCOCC3)cc2)ccc1OCC(C)C | inactive |
| COC(=O)C1C2CC3c4[nH]c5cc(OC)ccc5c4CCN3CC2CC(OC(=O)CC(C)=O)C1OC (stereo unspecified) | 18.4 µM (active) |
| CC(C)=CCn1c2ccc(NC(=O)NCc3ccc(F)cc3)cc2c(=O)n1C | 3.14 µM (active) |
| CCOc1cc(C)nc(NCc2ccccc2)n1 | inactive |
| OCCCn1c(C2CCCN2c2nc(-c3ccc(Cl)cc3)cs2)nc2cc(Cl)c(Cl)cc21 (stereo unspecified) | inactive |
| CC(CC(=O)Nc1ccc2c(c1)c(=O)n(C)n2-c1ccccc1F)c1ccccc1 (stereo unspecified) | 12.5 µM (active) |
| COc1cc(/C=C2/SC(=S)N(CCC(=O)Nc3ccccc3)C2=O)cc(OC)c1OC | 23.1 µM (active) |
| C/C(CCC(C)C)=N\NC(=S)NCc1ccccc1 | inactive |
| COc1cc2c(c(OC)c1OC)-c1ccc(N(C)CC(OC)OC)c(=O)cc1[C@@H](NC(C)=O)CC2 | 1.12 µM (active) |
| O=C(CSc1nc(-c2ccco2)cc(C(F)(F)F)n1)Nc1cccnc1 | 11.2 µM (active) |
| CCN(CC)c1ccc(/C=C/c2cc(-c3ccccc3)c3ccccc3n2)cc1 | 7.04 µM (active) |
| CCOc1ccccc1C1CC(=O)NC2=C1C(=O)CCC2 (stereo unspecified) | 12.5 µM (active) |
| CCN1C/C(=C\c2cccc([N+](=O)[O-])c2)C(=O)/C(=C/c2cccc([N+](=O)[O-])c2)C1 | 2.5 µM (active) |
| C=CCOc1ccc2nc(NC(=O)OC)[nH]c2c1 | 2.5 µM (active) |

| Compound | Potency |
| --- | --- |
| CC#Cc1cc2c(cc1O)CCC1C2CCC2(C)C(O)CCC12 (stereo unspecified) | 5.59 µM (active) |
| Cc1ccc(N=C2NC(=O)/C(=C/c3cn(C)c4ccccc34)S2)cc1C | 15.8 µM (active) |
| CNC(=O)C(Sc1nc(C)nc2c1oc1ccccc12)C(C)=O (stereo unspecified) | inactive |
| CCN(CC)c1ccc(/C=N/NC(=O)c2ccco2)cc1 | 6.27 µM (active) |
| O=C1N/C(=N\N=C\c2ccco2)SC1Cc1ccccc1[N+](=O)[O-] (stereo unspecified) | inactive |
| Cc1ccc2[nH]c(C)c(/C=C/c3cc[n+](C)cc3)c2c1 | 1.77 µM (active) |
| O=C(CN1c2cccc3cccc(c23)S1(=O)=O)Nc1ccc(S(=O)(=O)N2CCOCC2)cc1 | inactive |
| COc1ccc(C(=O)c2sc3nc(-c4ccc(C)cc4)cc(C(F)(F)F)c3c2N)cc1 | 5.17 µM (active) |
| N#CC1=C(N)Oc2ccc3ccc(O)cc3c2C1c1ccsc1 (stereo unspecified) | inactive |
| O=S(=O)(Nc1ccc(C(O)(C(F)(F)F)C(F)(F)F)cc1)c1ccc(Cl)c2nonc12 | inactive |
| C/C(=N\NC(=O)c1c(Cl)c(C)nn1C)c1ccc(NC(=O)C2CCC2)cc1 | 1.4 µM (active) |
| CCn1c(O)c(/C=N/NC(=O)c2ccncc2)c(=O)n(CC)c1=S | inactive |
| CCSc1nccc(-c2nn(-c3ccc(C)cc3)ccc2=O)n1 | 7.04 µM (active) |
| CN(C)c1ccc(/C=C/c2cc(/C=C/c3ccc(N(C)C)cc3)c3ccccc3n2)cc1 | 5.17 µM (active) |
| Cc1ccc(CSc2nc(-c3ccc(C(C)(C)C)cc3)nc3cc(=O)[nH]n23)cc1 | inactive |
| N#Cc1cccc(NC(=O)CSc2ccc3c4c(cccc24)C(=O)c2ccccc2-3)c1 | 11.6 µM (active) |
| COc1ccc(-c2cc(-c3cccs3)nc3sc(C#N)c(N)c23)cc1 | inactive |
| CCOC(=O)C(=Cc1ccc(-n2ccnc2)cc1)C(=O)OCC | 12.5 µM (active) |
| C/C(=N/N=C(\C)c1ccccc1O)c1ccccc1O | 18.4 µM (active) |
| Cc1cc(/C=C2\SC(=S)N(C)C2=O)c(C)n1-c1ccccc1O | 18.4 µM (active) |
| CCCCCCCNc1ccc(/C=C/c2ccnc3ccccc23)cc1 | 23.1 µM (active) |
| CCCCN(CCCC)S(=O)(=O)c1ccc(C(=O)Nc2sc3c(c2C(N)=O)CCN(CC)C3)cc1 | 25.9 µM (active) |
| CCOC(=O)c1ccc(NC(=O)CSc2nc(-c3ccc(OC)cc3)cc(C(F)(F)F)c2C#N)cc1 | 23.1 µM (active) |
| COc1ccc(Nc2nc3cc(C)ccc3cc2C#N)c(OC)c1 | 1.58 µM (active) |

| Compound | Potency |
| --- | --- |
| CCOc1cc(S(=O)(=O)NCc2ccc(OC)cc2)c(OCC)cc1-n1cnnn1 | 12.5 µM (active) |
| O=C(N/N=C/c1ccc(Cl)cc1)c1cc(-c2cccnc2)nc2ccccc12 | 4.44 µM (active) |
| COCCN1C(=O)/C(=C/c2ccc(N3CCCC3)cc2)SC1=S | 5.17 µM (active) |
| O=C(/C=C/c1ccco1)NC(=S)Nc1cccc(-c2nc3ccccc3o2)c1 | 4.98 µM (active) |
| S=C(NCCSCc1ccc(Cl)cc1)Nc1ccccc1 | inactive |
| Cc1oc(C)c2c(=O)ccc3c(c12)OC(N)=C(C#N)C3c1ccc(F)cc1 (stereo unspecified) | inactive |
| CC(/C=N/NC(=O)c1cc(-c2ccccc2)nc2ccccc12)=C\c1ccco1 | 3.14 µM (active) |
| Cc1ccc(-c2cc(-c3ccco3)c3c(N)c(C(=O)NN)oc3n2)cc1 | 14.6 µM (active) |
| O=C(N/N=C/c1ccc2c(c1)OCO2)c1cc(-c2ccco2)nc2ccccc12 | 12.5 µM (active) |
| CC1=CN2C(=N)/C(=C/c3ccc([N+](=O)[O-])o3)C(=O)N=C2S1 | 14 µM (active) |
| CC(=O)Nc1ccc(C2=CC(=O)C[C@H](c3ccc(Cl)cc3)C2)cc1 | 20.6 µM (active) |
| Cc1cc(C)cc(NC(=O)/C=C/c2ccc([N+](=O)[O-])s2)c1 | 16.4 µM (active) |
| COc1ccc(C(=O)NC(=S)NCc2cccnc2)cc1Cl | inactive |
| CCC(=C/c1sc2ccc3ccccc3c2[n+]1C)/C=C1\Sc2ccc3ccccc3c2N1C | inactive |
| O=C(N/N=C\C=C\c1ccc([N+](=O)[O-])o1)c1cccs1 | 15.8 µM (active) |
| COc1ccc2oc(-c3ccccc3[N+](=O)[O-])cc(=O)c2c1 | 6.27 µM (active) |
| COc1cccc(CNCCSc2nnnn2C)c1OCc1ccc(F)cc1 | inactive |
| COc1cc(C2C3=C(COC3=O)Oc3cc4c(cc32)OCO4)ccc1OC(C)=O (stereo unspecified) | 3.14 µM (active) |
| Cc1cc(NC(=O)Nc2nnc(N(C)Cc3ccccc3)s2)ccc1Br | inactive |
| CCOC(=O)/C(=C/C1=CC(=C/N(C)C)/C(=O)O1)C(C)=O | inactive |
| CN(Cc1cnn(Cc2ccccc2)c1)C(=O)c1cccc(S(=O)(=O)N2CCOCC2)c1 | 11.2 µM (active) |
| N#CC(C#N)=C1C=C2C=C(N3CCOCC3)CCC2CC1 (stereo unspecified) | inactive |
| Nc1[nH]c2cc([N+](=O)[O-])ccc2c1-c1ccccn1 | 20.6 µM (active) |
| CCOc1cc(C(=O)NN=C2CCCC2)cc(OCC)c1OCC | inactive |

| Compound | Potency |
| --- | --- |
| COc1ccc2nccc(/C=C/c3ccc(N(C)C)cc3)c2c1 | 23.1 µM (active) |
| O=C(N/N=C/c1ccc(Cl)cc1)c1cc2c(s1)-c1ccccc1CC2 | 5.59 µM (active) |
| CC[n+]1c(/C=C/N(C)c2ccccc2)oc2ccc(F)cc21 | 17.7 µM (active) |
| CC1=C/C(=C\C=C(C#N)C#N)N(C)c2ccccc21 | 3.26 µM (active) |
| COc1ccc2ccccc2c1C1NC(=O)c2ccccc2N1 (stereo unspecified) | 4.98 µM (active) |
| O=C(O)c1ccccc1N/N=C/c1c(Sc2nnnn2-c2ccccc2)nc2ccccn2c1=O | inactive |
| O=C1CCCN1c1ccc(S(=O)(=O)Nc2ccc3c(c2)OCCO3)cc1 | 3.96 µM (active) |
| Nc1ccc(/C=C/c2cc(Cl)nc3ccccc23)cc1 | 23.1 µM (active) |
| Cc1cc(C)nc(NC(=S)Nc2cccc(Cl)c2Cl)c1 | inactive |
| COC(=O)c1c(-c2cccnc2)csc1NC(=O)c1ccc2c(c1)OCO2 | inactive |
| COC(=O)CCS(=O)(=O)c1nc(-c2ccccc2)cc(C(F)(F)F)n1 | 12.5 µM (active) |
| CC(NC(=O)c1ccc(Nc2nc3ccccc3n3nnnc23)cc1)c1ccccc1 (stereo unspecified) | 18.4 µM (active) |
| Cc1ccc(-c2cc(C(=O)N/N=C/c3c[nH]c4ccccc34)[nH]n2)cc1 | 3.53 µM (active) |
| COC(=O)c1cc(C(=O)N2CCN(c3ccccc3OC)CC2)cc([N+](=O)[O-])c1 | 3.96 µM (active) |
| CCCOc1ccccc1C1CC(=O)Nc2cc3c(cc21)OCO3 (stereo unspecified) | 3.96 µM (active) |
| Cc1ccc(Nc2nc(Cl)c(C=O)s2)cc1Cl | 18.4 µM (active) |
| COc1cc(-c2noc(C)c2/C=C/c2ccc(OC(C)=O)cc2)cc(OC)c1OC | 0.627 µM (active) |
| CCOC(=O)Nc1cc2c(c(N)n1)N=C(c1ccccc1)CN2 | 0.116 µM (active) |
| COc1cc2c(cc1OC)C(C)N(C(=O)c1cc(Cl)nc(Cl)c1)CC2 (stereo unspecified) | inactive |
| CC[n+]1cc(C)ccc1/C=C/c1ccc(N(C)C)cc1 | 17.7 µM (active) |
| CN(C)c1ccc(/C=C2\C(=N)N3N=C(CC(=O)N4CCCCC4)SC3=NC2=O)cc1 | 3.26 µM (active) |
| C=CCN=c1scc(-c2ccc(F)cc2)n1/N=C/c1ccccn1 | inactive |
| O=C(Nc1cc(=O)[nH]c(=O)[nH]1)c1cc(Cl)ccc1Cl | 8.86 µM (active) |
| c1ccc(N=NC2=NN(c3ccccc3)CS2)cc1 | inactive |
